The whole screen tested about 39,000 compounds, of which about 3,300 (8.5%) were called active. Many of the other results were omitted from the sample, so actives are more common in it than they were.

The experiment concerns HepG2. Kind of experiment: cytotoxicity call (relative viability < 0.9). The note with it: 10 µM.
Take `COCC(=O)N1C[C@H](C)[C@@H](OC)CN(C)C(=O)c2cc(NC(=O)Nc3ccccc3)ccc2OC[C@@H]1C`: the cytotoxicity call is “inactive”.

For the molecule `COc1cccc(S(=O)(=O)N2C[C@H](O)COC[C@H]3O[C@@H](CC(=O)N4CCOCC4)CC[C@@H]32)c1`, the cytotoxicity call is “inactive”.

With `COc1ccc([Si](C)(C)[C@@H]2[C@@H](CCO)O[C@]3(C(=O)N(Cc4cccc(N5C(=O)COc6ccccc65)c4)c4ccccc43)[C@H]2C)cc1`, the cytotoxicity call is “active”.

Take `O=C(CCCCCCC(=O)Nc1ccccc1O)N/N=C/c1ccc(N(c2ccccc2)c2ccccc2)cc1`: the cytotoxicity call was “active”.

In the case of `Cn1c(CC#N)n[nH]c1=S`, the cytotoxicity call was “inactive”.

As for `COCCNC(=O)C[C@H]1CC[C@@H]2[C@H](COC[C@H](O)CN2C(=O)Nc2ccccc2OC)O1`, the cytotoxicity call is “active”.

For `C[C@H](CO)N1C[C@H](C)[C@@H](CN(C)Cc2ccc(-c3ccccc3)cc2)Oc2ccc(NS(=O)(=O)c3cccs3)cc2C1=O`, the cytotoxicity call was “inactive”.

Take `C[C@@H]1CN([C@H](C)CO)C(=O)Cc2cc(NS(=O)(=O)c3ccc(Cl)cc3)ccc2O[C@H]1CN(C)Cc1ccc(Cl)c(Cl)c1`: the cytotoxicity call is “inactive”.

On to `C[C@H]1CCCCO[C@@H](CN(C)Cc2ccncc2)[C@@H](C)CN([C@@H](C)CO)C(=O)c2cc(NC(=O)Nc3ccc(F)cc3)ccc2O1`, for which the cytotoxicity call is “inactive”.

As for `CO[C@@H](CN(C)S(=O)(=O)c1cn(C)cn1)[C@@H](C)CN(C(=O)Nc1ccc(C(F)(F)F)cc1)[C@@H](C)CO`, the cytotoxicity call was “inactive”.

In the case of `Cc1noc(C)c1S(=O)(=O)Nc1cccc2c1O[C@@H](CN(C)Cc1ccncc1)[C@@H](C)CN([C@@H](C)CO)C2=O`, the cytotoxicity call is “inactive”.

Consider `O=C(O)CCCN1C(=O)CSC1=S`, for which the cytotoxicity call is “inactive”.

Consider `Cc1noc(C)c1S(=O)(=O)N(C)C[C@@H]1OCCCC[C@H](C)Oc2ccc(NS(=O)(=O)c3cn(C)cn3)cc2C(=O)N([C@H](C)CO)C[C@@H]1C`, for which the cytotoxicity call was “inactive”.

`O=C1C=C(O)C(=O)c2ccccc21`: the cytotoxicity call was “inactive”.

As for `C[C@@H]1CN([C@@H](C)CO)C(=O)c2cc(NS(=O)(=O)c3cn(C)cn3)ccc2O[C@@H]1CN(C)Cc1ccc(C(=O)Nc2ccccc2N)cc1`, the cytotoxicity call is “inactive”.

For the molecule `C[C@@H]1CN([C@H](C)CO)C(=O)Cc2cc(NS(=O)(=O)c3ccc(Cl)cc3)ccc2O[C@@H]1CN(C)Cc1ccc(Cl)c(Cl)c1`, the cytotoxicity call was “active”.

For the molecule `Cc1ccc(S(=O)(=O)Nc2ccc3c(c2)CC(=O)N([C@H](C)CO)C[C@@H](C)[C@@H](CN(C)Cc2ccc(Cl)c(Cl)c2)O3)cc1`, the cytotoxicity call is “active”.

Turning to `C[C@H]1CCCCO[C@H](CN(C)C(=O)NC2CCCCC2)[C@@H](C)CN([C@@H](C)CO)C(=O)c2cc(NC(=O)Nc3ccccc3)ccc2O1`, the cytotoxicity call was “active”.

Take `COc1ccc(S(=O)(=O)Nc2ccc3c(c2)C(=O)N([C@H](C)CO)C[C@H](C)[C@@H](CN(C)S(=O)(=O)c2cccs2)O3)cc1`: the cytotoxicity call is “inactive”.

Consider `COc1ccc(S(=O)(=O)N(C)C[C@@H]2Oc3c(NS(=O)(=O)c4ccccc4)cccc3C(=O)N([C@H](C)CO)C[C@H]2C)cc1`, for which the cytotoxicity call is “inactive”.

As for `COc1ccc(S(=O)(=O)Nc2cccc3c2O[C@@H](CN(C)Cc2ccc(Oc4ccccc4)cc2)[C@@H](C)CN([C@@H](C)CO)C3=O)cc1`, the cytotoxicity call is “inactive”.

For the molecule `CNC[C@H]1Oc2ccc(NS(=O)(=O)c3cn(C)cn3)cc2C(=O)N([C@@H](C)CO)C[C@H]1C`, the cytotoxicity call is “inactive”.

On to `O=C(C[C@@H]1C[C@@H]2c3cc(NC(=O)c4ccc5c(c4)OCO5)ccc3O[C@@H]2[C@H](CO)O1)NCc1cccnc1`, for which the cytotoxicity call is “inactive”.

As for `C[C@@H]1CN([C@@H](C)CO)C(=O)c2cccc(NC(=O)c3nc4ccccc4s3)c2O[C@@H]1CN(C)Cc1ccc(Oc2ccccc2)cc1`, the cytotoxicity call is “inactive”.

Turning to `COc1ccc(S(=O)(=O)Nc2ccc3c(c2)C(=O)N([C@@H](C)CO)C[C@@H](C)[C@@H](CN(C)S(=O)(=O)c2cn(C)cn2)OCCCC[C@@H](C)O3)cc1`, the cytotoxicity call was “inactive”.

As for `CN(C)CC(=O)N[C@H]1C=C[C@@H](CC(=O)O)O[C@@H]1CO`, the cytotoxicity call was “inactive”.

Consider `COc1ccccc1C#Cc1cnc2c(c1)C(=O)N([C@@H](C)CO)C[C@H](C)[C@@H](CN(C)C(=O)CN(C)C)O2`, for which the cytotoxicity call was “inactive”.

On to `COc1ccc(CN(C)C[C@@H]2OCCCC[C@@H](C)Oc3ccc(NC(=O)Nc4ccc(C(F)(F)F)cc4)cc3C(=O)N([C@H](C)CO)C[C@H]2C)cc1`, for which the cytotoxicity call was “active”.

For `CSc1cc(-c2ccc(Cl)cc2)nc(-c2cccs2)c1`, the cytotoxicity call was “inactive”.

As to `C[C@H](CO)N1C[C@H](C)[C@H](CN(C)Cc2ccccc2F)Oc2cc(C#CC3CC3)ccc2S1(=O)=O`, the cytotoxicity call was “inactive”.

Turning to `CO[C@H]1CN(C)C(=O)c2ccc(NS(=O)(=O)c3cn(C)cn3)cc2OC[C@@H](C)N(Cc2cccc(F)c2)C[C@@H]1C`, the cytotoxicity call is “inactive”.

For `Cc1cc(Nc2ncc(Cl)c(Nc3ccccc3S(=O)(=O)C(C)C)n2)c(OC(C)C)cc1C1CCNCC1`, the cytotoxicity call is “active”.

`Cc1nc(CO)co1`: the cytotoxicity call is “inactive”.

For the molecule `Cn1nnnc1-c1ccc(N)cc1`, the cytotoxicity call was “inactive”.

As to `C[C@@H]1CCCCO[C@@H](CN(C)C(=O)CCC(F)(F)F)[C@H](C)CN([C@@H](C)CO)C(=O)c2cc(NC(=O)CCC(F)(F)F)ccc2O1`, the cytotoxicity call was “inactive”.

Consider `C[C@H]1O[C@@H](O[C@H]2CC[C@@]3(C)[C@@H](CC[C@@]4(C)[C@@H]3CC=C3[C@H]5C[C@](C)(C(=O)O)CC[C@]5(C(=O)O[C@H]5O[C@@H](CO)[C@@H](O)[C@@H](O)[C@@H]5O)CC[C@@]34C)[C@@]2(C)CO)[C@@H](O)[C@@H](O[C@H]2O[C@@H](CO)[C@@H](O)[C@@H](O)[C@@H]2O)[C@@H]1O`, for which the cytotoxicity call was “inactive”.

On to `C[C@H]1CN([C@@H](C)CO)C(=O)c2cccc(NC(=O)c3ccc(-c4nccs4)cc3)c2O[C@H]1CN(C)C(=O)Nc1ccc(F)cc1`, for which the cytotoxicity call was “inactive”.

On to `Cc1ccc(S(=O)(=O)N(C)C[C@H]2Oc3ccc(NS(=O)(=O)c4cn(C)cn4)cc3CC(=O)N([C@@H](C)CO)C[C@@H]2C)cc1`, for which the cytotoxicity call was “inactive”.
